Inconclusive results are not listed. Activity calls are given as the source filed them. Rule for the calls: active = hit-call score of the fitted dose curve at least 0.9, where 1 is the maximum; inconclusive = response in the unintended direction; inactive = score below 0.9.
The molecules below were run on Cytochrome P450 3A4 (Homo sapiens) (UniProt P08684) (assay: CLD_CYP3A4_24hr: CellzDirect (CLD) Gene Expression Assay for xenobiotic metabolism (CYP3A4) at 24 hours (AID 2283689)).
Chain of Cytochrome P450 3A4 (Homo sapiens) (P08684 whole entry, looked up): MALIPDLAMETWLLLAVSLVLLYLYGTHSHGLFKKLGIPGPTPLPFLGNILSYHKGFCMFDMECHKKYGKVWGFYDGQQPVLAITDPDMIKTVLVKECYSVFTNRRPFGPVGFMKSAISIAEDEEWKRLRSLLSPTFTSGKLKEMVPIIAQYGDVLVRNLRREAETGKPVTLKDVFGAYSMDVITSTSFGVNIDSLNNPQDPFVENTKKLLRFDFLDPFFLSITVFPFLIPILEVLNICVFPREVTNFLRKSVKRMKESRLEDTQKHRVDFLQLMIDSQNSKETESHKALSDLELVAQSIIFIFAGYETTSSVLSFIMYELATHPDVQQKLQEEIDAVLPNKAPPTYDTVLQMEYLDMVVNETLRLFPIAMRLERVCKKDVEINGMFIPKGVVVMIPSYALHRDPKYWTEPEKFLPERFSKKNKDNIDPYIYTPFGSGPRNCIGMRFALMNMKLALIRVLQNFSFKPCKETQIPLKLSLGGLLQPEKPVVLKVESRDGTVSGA
Procedure: CLD_24hr is a cell-based, multiplexed-readout assay that uses hepatocyte, a human liver primary cell, with measurements taken at 24 hours after chemical dosing in a 96-well plate.CLD_CYP3A4_24hr is one of 16 assay component(s) measured or calculated from the CLD_24hr assay. It is designed to make measurements of mRNA induction, a form of inducible reporter, as detected with chemiluminescence signals by Quantitative Nuclease Protection Assay (qNPA) technology.Data from the assay component CLD_CYP3A4_24hr was analyzed at the endpoint, CLD_CYP3A4_24hr, in the positive analysis fitting direction relative to DMSO as the negative control and baseline of activity. Using a type of inducible reporter, gain-of-signal activity can be used to understand changes in the reporter gene as they relate to the gene CYP3A4. Furthermore, this assay endpoint can be referred to as a primary readout. To generalize the intended target to other relatable targets, this assay endpoint is annotated to the cyp intended target family, where subfamily is xenobiotic metabolism.
Human hepatocyte cultures were treated daily for two consecutive days with fresh dosing solutions containing appropriate concentrations of the 320 ToxCast chemicals (chemical identities were blinded to CellzDirect and other ToxCast collaborators), vehicle control (0.2% DMSO), and positive control inducers as summarized in Table 1. Due to the large number of treatment groups and chemicals examined, the ToxCast chemicals were divided into two groups (spanning two independent cultures of hepatocytes from separate donor preparations (Hu778: ToxCast plates 1 and 2; Hu776: ToxCast plates 3 and 4). Each preparation of human hepatocyte cultures was treated with respective vehicle control, medium only control, set of six positive controls/reference chemicals for the five hepatic receptor pathways, and a subset of eight of the ToxCast chemicals (indoxacarb, pyrithiobac-sodium, norflurazon, cyhalofop-butyl, methomyl, thiram, acetochlor, and propiconazole). These replicate data, coupled with internal replicates designed within the blinded ToxCast chemical library, provided additional data to evaluate interindividual differences between hepatocyte preparations and their potential impact on chemical profiles.Cell morphology and integrity were evaluated using phase-contrast microscopy as an indicator of hepatocyte cell health (Tyson & Green, 1987). Cultures for each treatment group (i.e., media, vehicle [0.2% DMSO], positive control inducers [multiple concentrations], and the ToxCast chemicals [multiple concentrations]) were observed and cell morphology was assessed relative to vehicle control cultures at each harvest time point (0, 6, 24, or 48 h). […] Images were evaluated at the conclusion of the study to assess changes in cell integrity and account for the effects of chemical exposure on uncharacteristic changes in concentration-dependent gene expression profiles. The results from these determinations of apparent cytotoxicity were annotated (yes/no) alongside the corresponding qNPA data for reference.At the conclusion of each treatment period, hepatocyte cultures (96-well) were washed with 1 volume of HBSS, lysed by addition of 25 ul ArrayPlate lysis buffer (HTG, Tucson, AZ), and 70 ul/well of Denaturation Oil, denatured by incubation at 95C for 10 min, and frozen at approximately -70C until analysis by nuclease protection assay (qNPA) (Roberts et al., 2007). For qNPA analysis, cell lysates were thawed at 50C for approximately 30 min, qNPA probes were added, and samples were incubated at 95C for 10 min to begin the detection process by denaturing the target RNA, dissociating the duplexes and secondary structure hybridization. At the conclusion of the hybridization period, S1 nuclease reagent was added to each sample to digest all nonprotected nucleotides at 50C for 60-90 min. […]
`CC[C@H](C)[C@H]1O[C@]2(C=C[C@@H]1C)C[C@@H]1C[C@@H](C/C=C(\C)[C@@H](O[C@H]3C[C@H](OC)[C@@H](O[C@H]4C[C@H](OC)[C@@H](NC)[C@H](C)O4)[C@H](C)O3)[C@@H](C)/C=C/C=C3\CO[C@@H]4[C@H](O)C(C)=C[C@@H](C(=O)O1)[C@]34O)O2` was tested, and the outcome was “inactive”.
For `CC(=NC#N)N(C)Cc1ccc(Cl)nc1`, the outcome was “inactive”.
With `CN(C)NC(=O)CCC(=O)O` the outcome was “inactive”.
In the case of `CSC1=N[C@@](C)(c2ccccc2)C(=O)N1Nc1ccccc1`, the outcome is reported as “inactive”.
In the case of `CCOP(=O)(OCC)Oc1cc(C)nc(C(C)C)n1`, the outcome is reported as “inactive”.
With `CNC(=O)Oc1cccc2c1OC(C)(C)O2` the AC50 was 20 µM (active).
In the case of `O=C(O)c1cc(Oc2ccc(C(F)(F)F)cc2Cl)ccc1[N+](=O)[O-]`, the outcome is reported as “inactive”.
`CC(C)[C@H](C(=O)O[C@H](C#N)c1cccc(Oc2ccccc2)c1)c1ccc(Cl)cc1` was tested, and the outcome was “inactive”.
`CN1COCN(Cc2cnc(Cl)s2)C1=N[N+](=O)[O-]` was tested, and the outcome was “inactive”.
For `CCCCSP(=O)(SCCCC)SCCCC`, the AC50 was 1.9 µM (active).
In the case of `CCc1cccc(CC)c1N(COC)C(=O)CCl`, the AC50 is reported as 15.7 µM (active).
With `C#CCC1=C(C)C(OC(=O)C2C(C=C(C)C)C2(C)C)CC1=O` (stereo not given) the AC50 was 4.64 µM (active).
In the case of `CCc1cccc(C)c1N(C(=O)CCl)C(C)COC` (stereo not given), the AC50 is reported as 8.71 µM (active).
For `CNC(=O)ON=C(C)SC`, the outcome was “inactive”.
`CCC(=NOC/C=C/Cl)C1=C(O)CC(C2CCOCC2)CC1=O` (stereo not given) was tested, and the outcome was “inactive”.
`COc1cccc(C(=O)NN(C(=O)c2cc(C)cc(C)c2)C(C)(C)C)c1C` was tested, and the AC50 was 3.74 µM (active).
For `C#CC(C)(C)NC(=O)c1cc(Cl)cc(Cl)c1`, the outcome was “inactive”.
For `CN(C)C(=O)Nc1cccc(C(F)(F)F)c1`, the AC50 was 20 µM (active).
`CC(C)=CC1C(C(=O)OCN2C(=O)C3=C(CCCC3)C2=O)C1(C)C` (stereo not given) was tested, and the AC50 was 4.28 µM (active).
In the case of `C=C(C)[C@H]1Cc2c(ccc3c2O[C@@H]2COc4cc(OC)c(OC)cc4[C@@H]2C3=O)O1`, the outcome is reported as “inactive”.
`CCCOCC(=Nc1ccc(Cl)cc1C(F)(F)F)n1ccnc1` was tested, and the AC50 was 1.9 µM (active).
For `Cc1nn(-c2cc(NS(C)(=O)=O)c(Cl)cc2Cl)c(=O)n1C(F)F`, the AC50 was 0.376 µM (active).
For `CC(COc1ccc(Oc2ccccc2)cc1)Oc1ccccn1` (stereo not given), the AC50 was 4.68 µM (active).
In the case of `CCOP(=S)(OCC)SCCSCC`, the AC50 is reported as 20 µM (active).
In the case of `CNC(=O)ON=C(SC)C(=O)N(C)C`, the outcome is reported as “inactive”.
In the case of `CCCOc1nn(C(=O)NS(=O)(=O)c2ccccc2C(=O)OC)c(=O)n1C`, the AC50 is reported as 9.43 µM (active).
For `CON=C(C(=O)OC)c1ccccc1CON=C(C)c1cccc(C(F)(F)F)c1`, the AC50 was 15.6 µM (active).
With `COP(=O)(NC(C)=O)SC` (stereo not given) the outcome was “inactive”.
With `CCCCOC(=O)[C@@H](C)Oc1ccc(Oc2ccc(C#N)cc2F)cc1` the outcome was “inactive”.
`CCOP(=O)(SC(C)CC)N1CCSC1=O` (stereo not given) was tested, and the AC50 was 13.4 µM (active).
In the case of `O=[N+]([O-])c1cc(C(F)(F)F)c(Cl)c([N+](=O)[O-])c1Nc1ncc(C(F)(F)F)cc1Cl`, the outcome is reported as “inactive”.
With `CSc1nc(NC(C)C)nc(NC(C)C)n1` the AC50 was 3.97 µM (active).
For `Nc1c(Cl)cc([N+](=O)[O-])cc1Cl`, the outcome was “inactive”.
`N#CSCSC#N` was tested, and the outcome was “inactive”.
For `CC1(C(=O)Nc2ccc(O)c(Cl)c2Cl)CCCCC1`, the outcome was “inactive”.
In the case of `COc1ccc(C(=CC(=O)N2CCOCC2)c2ccc(Cl)cc2)cc1OC`, the AC50 is reported as 2.09 µM (active).
`CCOC(=O)CC(SP(=O)(OC)OC)C(=O)OCC` (stereo not given) was tested, and the AC50 was 20 µM (active).
`CCOP(=S)(OCC)OC(Cl)C(Cl)(Cl)Cl` (stereo not given) was tested, and the AC50 was 6.19 µM (active).
With `CCC(=O)Nc1ccc(Cl)c(Cl)c1` the outcome was “inactive”.
In the case of `CCNc1nc(Cl)nc(NC(C)(C)C#N)n1`, the AC50 is reported as 4.74 µM (active).

From PubChem BioAssay (EPA / NIEHS)
